Here are results for five compounds from PubChem BioAssay AID630 (Emory University Molecular Libraries Screening Center, 2007).

Screen size: about 88,000 compounds; about 260 (0.3%) were called active.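 Rule for the calls: active = compounds that reduce the energy-transfer binding signal between the protein and its labelled peptide by more than half; inactive = the rest.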 Many of the other results were omitted from the sample, so actives are more common in it than they were.

What is called inhibition is the drop in the measured response relative to a control, in per cent.

The target in the experiment is Mothers against decapentaplegic homolog 3 (Homo sapiens) (UniProt P84022). Put plainly: blockers of Smad3 binding to FoxH1 – biochemical, TR-FRET, primary screen (AID 630).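 Note: 0% = Smad3 plus labelled peptide maximal FRET and 100% = peptide-only background.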 As to conditions: TR-FRET Smad3/Dy647-FoxH1 peptide binding, europium anti-His; at 25 µM; stronger effect = higher value. On the technique in general: Time-resolved FRET reads energy transfer from a long-lived donor to a nearby acceptor.
Sequence of Mothers against decapentaplegic homolog 3 (Homo sapiens) (P84022 whole entry, looked up): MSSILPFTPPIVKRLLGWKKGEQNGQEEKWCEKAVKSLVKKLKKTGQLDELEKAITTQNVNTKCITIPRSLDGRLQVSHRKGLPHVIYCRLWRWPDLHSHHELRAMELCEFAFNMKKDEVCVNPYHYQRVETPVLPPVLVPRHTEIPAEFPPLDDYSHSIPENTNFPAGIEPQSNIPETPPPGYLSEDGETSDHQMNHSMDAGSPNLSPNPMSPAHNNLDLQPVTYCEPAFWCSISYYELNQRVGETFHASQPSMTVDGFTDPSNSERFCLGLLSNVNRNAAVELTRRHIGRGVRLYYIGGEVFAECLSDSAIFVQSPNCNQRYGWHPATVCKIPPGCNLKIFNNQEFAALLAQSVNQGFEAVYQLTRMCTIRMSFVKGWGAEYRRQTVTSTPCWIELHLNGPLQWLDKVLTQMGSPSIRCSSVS
Turning to `Cc1ccc(S(=O)(=O)O[C@H]2CN3CCC2CC3)cc1`, the inhibition is 67.3% (active). Regarding `O=C1C[C@@H]2OCC=C3CN4CC[C@]56c7ccccc7N1[C@H]5[C@H]2[C@H]3C[C@H]46` (tested in a mixture with another compound), the inhibition was -5.82% (inactive). Then `C=C[C@@H]1CN2CC[C@H]1C[C@@H]2[C@H](O)c1ccnc2ccccc12`, with -9.04% (inactive); and `c1cc2c(cc1CCNC1CCCCCC1)OCO2`, with -10.4% (inactive). On to `CC[C@@](O)(C(=O)O)c1cc2n(c(=O)c1CO)Cc1cc3ccccc3nc1-2`, for which the inhibition was -1.51% (inactive).
